Data taken from PMC7819943, “Rice protein-binding microarrays: a tool to detect cis-acting elements near promoter regions in rice”.
In all, about 35,000 sequences were measured (“fluorescence intensity (a.u.)”: median about 10,000, highest 2% from about 52,000 on). This is one part of a sample in which the highest values are shown more often than they occur.

Target: T1, OsWOX13 (Oryza sativa, UniProt Q5QMM3 1-267)
T1 sequence: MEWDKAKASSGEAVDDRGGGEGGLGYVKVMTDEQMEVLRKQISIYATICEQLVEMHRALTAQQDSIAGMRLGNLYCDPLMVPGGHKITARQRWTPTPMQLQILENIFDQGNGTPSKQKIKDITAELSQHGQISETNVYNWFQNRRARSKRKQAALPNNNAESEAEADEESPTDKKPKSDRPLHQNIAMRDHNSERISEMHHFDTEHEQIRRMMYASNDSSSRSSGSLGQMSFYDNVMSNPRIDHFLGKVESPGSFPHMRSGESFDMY
Experiment: protein-binding microarray (RPBM); PBS, 2% BSA, 51.3 ng/ul salmon testes DNA, 50 uM zinc acetate, 200 nM TF, 25 C, 1 h; high values mean tight binding
Conditions: protein: recombinant; tags: N-terminal polyhistidine and DsRed monomer fusion (pET32a); label: CyDye5-dUTP incorporated in the synthesized complementary strand; 3' TTTTT single-stranded linker to array surface; dsDNA, one strand shown
Summary of the method: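 Transcription factors, each fused N-terminally to a polyhistidine tag and DsRed, were expressed in E. coli BL21-CodonPlus and purified on Ni–NTA. A custom Agilent array was made double-stranded by primer extension with Cy5-dUTP and blocked with 2% BSA. It was incubated with 200 nM protein in PBS, 2% BSA, salmon testes DNA and 50 µM zinc acetate at 25 °C for 1 h, then washed. The binding signal is per-feature fluorescence intensity (arbitrary units) read on an Axon 4000B scanner.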

Sequence | binding signal
ATCTGATTTGATTTGATTTCGTACACCAGTAGCTTCAACCCGGAGTCACCTAGTGCAG | 59800 fluorescence intensity (a.u.)
GGAAATATGTTAATTAAAATAATGCAACCCTAATCAGCAACGGAGTCACCTAGTGCAG | 10500 fluorescence intensity (a.u.)
ATAAATAACTTTGATATAAATTGTTTGAATAAAACTAATGCGGAGTCACCTAGTGCAG | 14300 fluorescence intensity (a.u.)
TTAAATTGGATCTGATTGATTTGTTTAAGGAAACCACCGGCGGAGTCACCTAGTGCAG | 54600 fluorescence intensity (a.u.)
GCCTAATTGCTTAATTAGCAGCCAACGGATTCGATTGATCCGGAGTCACCTAGTGCAG | 53900 fluorescence intensity (a.u.)
GTACATGAATTTTGATTAATTGCTAATTTTACATATGGATCGGAGTCACCTAGTGCAG | 26000 fluorescence intensity (a.u.)
TTTAATTGATGGAGCGGTAATGGTAATAGTTCTTCACTCACGGAGTCACCTAGTGCAG | 57300 fluorescence intensity (a.u.)
AATGTGTTAGCGTTTAATTTGCGATTGGATTTGTTTCAGGCGGAGTCACCTAGTGCAG | 3560 fluorescence intensity (a.u.)
GGATTAATTAGGCTTAATAAATTCATCTCGCAGTTTTCTGCGGAGTCACCTAGTGCAG | 26200 fluorescence intensity (a.u.)
AACAAGATTGTGATTCATACATCTGCATCTTATTTTGTATCGGAGTCACCTAGTGCAG | 3650 fluorescence intensity (a.u.)
TGGGAGATTGTATTAAACAGAGGAGAACGATGGCGAAAGGCGGAGTCACCTAGTGCAG | 6630 fluorescence intensity (a.u.)
TAAATTTAAACGGTAAATTAAGGAGAGGGAGGTCATTCTTCGGAGTCACCTAGTGCAG | 6560 fluorescence intensity (a.u.)
TATCGATCGATTGATTGCTATAGCTAGGTCAAATCGATCGCGGAGTCACCTAGTGCAG | 28100 fluorescence intensity (a.u.)
GTCTTAATTATATTTGATAATCAACTTTATCCTTGGTTTGCGGAGTCACCTAGTGCAG | 50800 fluorescence intensity (a.u.)
AGAAATTGATTATGGATGAGTGCCCTTCTGCCTATTATGTCGGAGTCACCTAGTGCAG | 55900 fluorescence intensity (a.u.)
ACCAAACGCCTTGATTGAAACCATCGATATACATATGTAACGGAGTCACCTAGTGCAG | 34900 fluorescence intensity (a.u.)
CTGCTTAATTACTTCAGCCTTTACACATCAGCATATCATACGGAGTCACCTAGTGCAG | 8250 fluorescence intensity (a.u.)
AATTAATTAATTAGTCTGTTCTTATTGCTTAGTGTACTACCGGAGTCACCTAGTGCAG | 53600 fluorescence intensity (a.u.)
TGTTAAATTATATCTAAGGAAACCGGTTTTGATTTCCTTCCGGAGTCACCTAGTGCAG | 11100 fluorescence intensity (a.u.)
CCCTTAATTAATTAAAACCGGTCACAGTATGTCCTTTAATCGGAGTCACCTAGTGCAG | 41300 fluorescence intensity (a.u.)
ACTAATCATCACATCGCTGTCTCAGATTCTCAGTGACAGACGGAGTCACCTAGTGCAG | 4120 fluorescence intensity (a.u.)
ACTCCCTATTAATTTCCATCACCTTTACCAAACAAGATATCGGAGTCACCTAGTGCAG | 6910 fluorescence intensity (a.u.)
GATAGATAGATAGATACATACACACAAACATAAGTAGCTACGGAGTCACCTAGTGCAG | 19100 fluorescence intensity (a.u.)
CTCAAAAGTTTGGGTTGATCGATCATTTGCCTACCGAAACCGGAGTCACCTAGTGCAG | 65500 fluorescence intensity (a.u.)
GTGATAATTGCAAAATTAGGAATTATGCAAGGGGTGTAGACGGAGTCACCTAGTGCAG | 49400 fluorescence intensity (a.u.)
TCAAAATTAGAAGTTTGAAGAAATTGGAACGATGTGATGGCGGAGTCACCTAGTGCAG | 7940 fluorescence intensity (a.u.)
GAGTTATGATTTGTTACAATAATTGTAACTTATTGTAAAGCGGAGTCACCTAGTGCAG | 27900 fluorescence intensity (a.u.)

Sequence | binding signal
ATCTATAATTAGATTGATATGATTATCTTGTGTACAACAACGGAGTCACCTAGTGCAG | 37800 fluorescence intensity (a.u.)
ATTTTGACTGATGTGACGTTTGCGTGGCTGGTTTGATTAGCGGAGTCACCTAGTGCAG | 28900 fluorescence intensity (a.u.)
CCAAATTAAGTGGAAATTAATTTGCAAGCTGAGAACGATGCGGAGTCACCTAGTGCAG | 55000 fluorescence intensity (a.u.)
ATCTTAATTTACCTTTCACTGCATCTAATATGTCACTTTGCGGAGTCACCTAGTGCAG | 20700 fluorescence intensity (a.u.)
AGTAATTGATTGGCCGGATGCTACCGGTAGTTACTGACTACGGAGTCACCTAGTGCAG | 60500 fluorescence intensity (a.u.)
TCCATTTATCCCGATAATTTGTACTACATTTGTATAGGCCCGGAGTCACCTAGTGCAG | 5670 fluorescence intensity (a.u.)
GAAGTTGATTATGAGCTCTTGGATCTTTTGGCAGGTGCAACGGAGTCACCTAGTGCAG | 19400 fluorescence intensity (a.u.)
TTAACAATTGAAAGATCATCTCATTGGTTAATTTATTTGGCGGAGTCACCTAGTGCAG | 6220 fluorescence intensity (a.u.)
GTATGGATCACCTGATTAATTGGGCCGTCGTTCCATTCCCCGGAGTCACCTAGTGCAG | 9310 fluorescence intensity (a.u.)
TCTGATGAACACATTGAGAAAGCAGATGAAGTTGCAGTGTCGGAGTCACCTAGTGCAG | 5120 fluorescence intensity (a.u.)
GGCCTAATTCATTGACGGGAACTAAGTGGGCTGAATTCGTCGGAGTCACCTAGTGCAG | 7250 fluorescence intensity (a.u.)
ATCTAGAATTAGATGTGACATATCGTAGTACTATGAACCTCGGAGTCACCTAGTGCAG | 4830 fluorescence intensity (a.u.)
GGCGACAAGACAGATAGACAGAAGCCATTCATATCGAACCCGGAGTCACCTAGTGCAG | 5190 fluorescence intensity (a.u.)
GATAGATAGATAGATAGATAGATAGATAGATACTAGTACACGGAGTCACCTAGTGCAG | 37000 fluorescence intensity (a.u.)
TGGCTTAATTTAATCCCCTCCATTCCGGATGCCTCTCCCTCGGAGTCACCTAGTGCAG | 20200 fluorescence intensity (a.u.)
AGAAAATTTAATCTTAAATATGGACATTACGAATGTACAACGGAGTCACCTAGTGCAG | 4110 fluorescence intensity (a.u.)
ATGATTAGAGAGAATGGGTTTAGTTATTTGTTGATCCACACGGAGTCACCTAGTGCAG | 29400 fluorescence intensity (a.u.)
AGTTAATGAAATAATGCCAGCCTGCTGTCTTCTGATTATCCGGAGTCACCTAGTGCAG | 6010 fluorescence intensity (a.u.)
GGTTTGATTGGTTGGAAACAGAGGGGTTCTACTGCTGCGACGGAGTCACCTAGTGCAG | 55700 fluorescence intensity (a.u.)
AATATAAATTAAATTTTATTTGCTAAAATTAATATCATTGCGGAGTCACCTAGTGCAG | 15000 fluorescence intensity (a.u.)
AGCCTAATTAATACATAATTAGCACATGTTTACTGTAGCACGGAGTCACCTAGTGCAG | 55100 fluorescence intensity (a.u.)
GTCTAATTGTGATTTTATATTTTAATTAATTATATATTGTCGGAGTCACCTAGTGCAG | 34800 fluorescence intensity (a.u.)
TATTTTAGATTGATATACAATCTTTTGTGGTGTTAGCACTCGGAGTCACCTAGTGCAG | 52900 fluorescence intensity (a.u.)
CATGATTTTACTTTCTTTTCAGGTCTTAGGAGTGAGCTTCCGGAGTCACCTAGTGCAG | 9930 fluorescence intensity (a.u.)
TTTAATTGATAAATATTATCAATTATTAAACAGATAAGCGCGGAGTCACCTAGTGCAG | 62800 fluorescence intensity (a.u.)
GTGATTACATTGATAATAATTGATTGAATCAGTTTGTTCTCGGAGTCACCTAGTGCAG | 62600 fluorescence intensity (a.u.)
AAATTAAATTATACTCAATACACAAGTTTGAATCTGATTCCGGAGTCACCTAGTGCAG | 11400 fluorescence intensity (a.u.)
